This note sets out measurements from PubChem BioAssay (Tox21).

Experiment [1] is described as follows: Nuclear factor erythroid 2-related factor 2/antioxidant responsive element (Nrf2/ARE) small molecule agonists: qHTS cell viability counter screen in human keratinocytes (AID 1919968; active means well fitted curve in the direction sought with a large enough effect in the repeat runs; an effect the other way counts as inactive or inconclusive; further: nearly all actives have a fitted effect of over 55% in size; further: potency means the concentration at half of the fitted maximal effect). In short, it runs like this:
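CellTiter-Fluor fluorescence, read 1 h after reagent, gave viability in the same wells as the ARE-luciferase assay. KeratinoSens cells (1,500/well) had 23 h compound exposure at 37 C/5% CO2 following 5 h plating.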

Experiment [2] in a line: Nuclear factor erythroid 2-related factor 2/antioxidant responsive element (Nrf2/ARE) small molecule agonists: luciferase reporter gene qHTS assay in human keratinocytes (AID 1919969). Further: nearly all actives have a fitted effect of over 35% in size. Further: potency means the concentration at half of the fitted maximal effect. In general terms: In a reporter assay the amount or activity of a reporter protein is the signal.
Experiment [3] deals with Gonadotropin-releasing hormone receptor (Homo sapiens) (UniProt P30968). Nature of the experiment: Human gonadotropin-releasing hormone receptor (GnRHR) small molecule agonists, calcium flux assay in GnRHR-HEK293 cells (AID 1920063). Further: nearly all actives have a fitted effect of over 35% in size. In short, it runs like this:
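Agonist mode: compounds at 15 concentrations, in triplicate, went onto calcium dye-loaded GnRHR-HEK293 cells. Intracellular calcium was then followed as 480/540 nm fluorescence at 1 s intervals over 3 min.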
In general terms: A change in cytosolic calcium serves as a functional read-out for many receptors and channels.

In experiment [4] the target is KiSS-1 receptor (Homo sapiens) (UniProt Q969F8). Nature of the experiment: Human kisspeptin (KISS1R) small molecule agonists, calcium flux assay in KISS1R-HEK293 cells (AID 1920064; active means well fitted curve in the direction sought with a large enough effect in the repeat runs; an effect the other way counts as inactive or inconclusive). In short, it runs like this: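 Agonist mode: intracellular calcium rise tracked at 1 s intervals over 3 min (480/540 nm) immediately after compound addition to dye-loaded KISS1R-HEK293 stable cells. Each compound tested at 15 concentrations in triplicate.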
Sequence of KiSS-1 receptor (Homo sapiens) (Q969F8 whole entry, looked up): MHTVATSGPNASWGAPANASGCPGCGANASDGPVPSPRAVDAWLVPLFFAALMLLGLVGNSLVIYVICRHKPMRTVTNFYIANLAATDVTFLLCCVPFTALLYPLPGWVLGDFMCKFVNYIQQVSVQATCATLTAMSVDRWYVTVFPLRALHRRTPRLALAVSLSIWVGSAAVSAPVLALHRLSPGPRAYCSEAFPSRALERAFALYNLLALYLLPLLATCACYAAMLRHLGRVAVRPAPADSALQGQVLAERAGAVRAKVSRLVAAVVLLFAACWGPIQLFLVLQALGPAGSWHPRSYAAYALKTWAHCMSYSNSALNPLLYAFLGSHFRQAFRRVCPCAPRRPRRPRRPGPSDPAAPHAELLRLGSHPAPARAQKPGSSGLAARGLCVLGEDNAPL

The nature of experiment [5]: G protein-coupled receptor (GPCR) small molecule agonists, calcium flux assay: HEK293 wild type cell line counter screen (AID 1920065). In short, it runs like this:
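Calcium flux counter screen: compound added in agonist mode at 15 concentrations in triplicate to dye-loaded parental HEK293 cells. Fluorescence (480/540) read kinetically for 3 min; ATP served as positive control.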

A short description of experiment [6]: p53 small molecule agonists, cell-based qHTS assay with rat liver microsomes (AID 1963578). In short, it runs like this: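 Quantitative HTS of the Tox21 10K library: p53RE-bla cells, rat liver microsomes plus NADPH at 0.5 mg/mL final each, 16 h at 37 C, beta-lactamase fluorescence detection.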
For orientation: qHTS replaces the single test concentration by a dilution series.

A short description of experiment [7]: p53 small molecule agonists, cell-based qHTS assay with rat liver microsomes: qHTS cell viability counter screen (AID 1963580). Further: nearly all actives have a fitted effect of over 45% in size. Further: potency means the concentration at half of the fitted maximal effect. In short, it runs like this:
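Rat liver microsome (0.5 mg/mL final) and NADPH (0.5 mg/mL final) co-incubation with compounds for 16 h at 37 C on HCT-116 p53RE-bla cells; cytotoxicity taken from intracellular ATP luminescence.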

Experiment [8] can be described thus: p53 small molecule agonists, cell-based qHTS assay: qHTS cell viability counter screen (AID 1963581). Further: nearly all actives have a fitted effect of over 45% in size. In short, it runs like this: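 Counter screen read by CellTiter-Glo luminescence (ATP content, 30 min at room temperature), run in the same wells as the beta-lactamase reporter read. HCT-116 p53RE-bla cells saw compounds for 16 h at 37 C.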
Experiment [9] has as its target 5-hydroxytryptamine receptor 2A (Homo sapiens) (UniProt P28223). The experiment can be described thus: 5-hydroxytryptamine receptor 2A (HTR2A) small molecule antagonists, cell-based qHTS assay (AID 1963586). Further: nearly all actives have a fitted effect of over 45% in size. Further: potency means the concentration at half of the fitted maximal effect. In short, it runs like this: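 CHO cells stably expressing human HTR2A were plated for 18 h at 37 C, then loaded with calcium dye for 1 h. Compounds were preincubated 5 min at room temperature before DOI (4 nM solution) was added. Kinetic fluorescence was read for 3 min.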

Experiment [10] has the same target. Nature of the experiment: 5-hydroxytryptamine receptor 2A (HTR2A) small molecule agonists, cell-based qHTS assay (AID 1963587). Further: nearly all actives have a fitted effect of over 30% in size. Further: potency means the concentration at half of the fitted maximal effect. In short, it runs like this: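 Kinetic calcium-flux fluorescence (2 min, 1 sec intervals) after compound addition in agonist mode. HTR2A-CHO cells were cultured 18 h, then dye-loaded 1 h at 37 C.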
In experiment [11] the target is Muscarinic acetylcholine receptor M1 (Homo sapiens) (UniProt P11229). The experiment can be described thus: Cholinergic receptor muscarinic 1 (CHRM1) small molecule agonists, cell-based qHTS assay (AID 1963589). Further: nearly all actives have a fitted effect of over 35% in size. In short, it runs like this: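 Agonist-mode calcium-flux screen: compounds at 15 concentrations, three independent runs, were pin-transferred onto dye-loaded human CHRM1-CHO cells. Fluorescence was then recorded kinetically every second over minutes.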
Sequence of Muscarinic acetylcholine receptor M1 (Homo sapiens) (P11229 whole entry, looked up): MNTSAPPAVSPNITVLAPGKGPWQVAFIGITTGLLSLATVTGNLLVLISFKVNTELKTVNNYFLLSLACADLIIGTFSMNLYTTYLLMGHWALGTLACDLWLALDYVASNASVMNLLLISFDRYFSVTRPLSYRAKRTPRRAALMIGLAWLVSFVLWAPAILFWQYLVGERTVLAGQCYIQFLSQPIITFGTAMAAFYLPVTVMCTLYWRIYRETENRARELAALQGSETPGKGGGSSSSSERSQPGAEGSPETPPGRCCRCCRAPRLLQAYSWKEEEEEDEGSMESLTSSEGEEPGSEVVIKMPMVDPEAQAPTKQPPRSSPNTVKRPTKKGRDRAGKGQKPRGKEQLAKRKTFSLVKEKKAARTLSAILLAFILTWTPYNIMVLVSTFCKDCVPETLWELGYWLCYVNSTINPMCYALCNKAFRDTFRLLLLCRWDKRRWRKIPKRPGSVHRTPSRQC

Experiment [12] is described as follows: cAMP Responsive Elements (CRE) small molecule agonists, cell-based qHTS assay (AID 1963590). In short, it runs like this: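 Agonist mode: compound added to CRE-bla HEK 293T cells (2,000/well, 18 h after plating) for 3 h at 37 C/5% CO2. Reporter activity detected via FRET beta-lactamase substrate, 2 h room-temperature loading.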
The target in experiment [13] is Beta-2 adrenergic receptor (Homo sapiens) (UniProt P07550). Nature of the experiment: Adrenergic beta2 receptor (ADRB2) small molecule antagonists, cell-based qHTS assay (AID 1963592). Further: series mostly up to about 92 µM; nearly all actives have a fitted effect of over 50% in size. In short, it runs like this: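 Assay format: CHO-ADRB2 cells, 18-20hr seeding at 37C/5% CO2, then compound plus 1nM isoproterenol agonist mix for 0.5hr RT. Homogeneous time-resolved fluorescence cAMP detection after 1hr, expressed as 665/615 nm ratio.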
Sequence of Beta-2 adrenergic receptor (Homo sapiens) (P07550 whole entry, looked up): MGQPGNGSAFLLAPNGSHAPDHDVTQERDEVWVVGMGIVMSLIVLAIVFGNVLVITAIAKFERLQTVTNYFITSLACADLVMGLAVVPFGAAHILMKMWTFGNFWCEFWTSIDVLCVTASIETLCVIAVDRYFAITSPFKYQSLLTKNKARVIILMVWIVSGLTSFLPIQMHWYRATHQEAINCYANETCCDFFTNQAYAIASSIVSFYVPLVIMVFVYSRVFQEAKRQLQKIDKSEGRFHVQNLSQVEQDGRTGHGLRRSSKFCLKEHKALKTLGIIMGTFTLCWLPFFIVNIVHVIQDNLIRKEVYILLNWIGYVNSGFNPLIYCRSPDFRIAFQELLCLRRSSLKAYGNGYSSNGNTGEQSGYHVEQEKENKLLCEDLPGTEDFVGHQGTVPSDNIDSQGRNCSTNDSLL

Experiment [14] has the same target. The experiment can be described thus: Adrenergic beta2 receptor (ADRB2) small molecule agonists, cell-based qHTS assay (AID 1963593).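 Further: CHO cells stably overexpressing human ADRB2.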 In short, it runs like this:
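CHO cells stably over-expressing ADRB2 were plated overnight at 37C, then dosed with compounds plus a stimulation mix containing 100uM IBMX and 25uM Ro-20-1724 for 0.5hr at room temperature. cAMP was measured by HTRF competition, 1hr.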

Experiment [15] has as its target D(2) dopamine receptor (Homo sapiens) (UniProt P14416). The experiment can be described thus: Dopamine D2 receptor (DRD2) small molecule agonists, cell-based qHTS assay (AID 1963594). Further: nearly all actives have a fitted effect of over 35% in size. In short, it runs like this:
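cAMP accumulation in DRD2-HEK293 cells measured by HTRF after 1 h detection; compounds added 10 min before NKH477 (200nM […]) forskolin-analogue stimulation, 30 min at room temperature, with Ro20-1724 present at 0.1 mM final.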

Experiment [16] has the same target. The experiment can be described thus: Dopamine D2 receptor (DRD2) small molecule antagonists, cell-based qHTS assay (AID 1963595; active means well fitted inhibition curve with a large enough effect in the signal ratio in the repeat runs, with a control signal flat; the % refers to the signal ratio). In short, it runs like this:
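Antagonist mode in DRD2-HEK293 cells: after compound addition with 0.1 mM Ro20-1724, cells received quinpirole (12 nM) and NKH477 (200 nM) for 30 min at room temperature; HTRF cAMP read after 1 h detection.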

Experiment [17] can be described thus: p53 small molecule agonists, cell-based qHTS assay with human liver microsomes: qHTS cell viability counter screen (AID 1963579). Further: nearly all actives have a fitted effect of over 45% in size. Further: potency means the concentration at half of the fitted maximal effect. In short, it runs like this: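 Viability of p53RE-bla cells is measured as CellTiter-Glo luminescence following a 16 h, 37 C incubation with compound, liver microsomes from human donors and NADPH.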
Experiment [18] is described as follows: p53 small molecule agonists, cell-based qHTS assay (AID 1963582; active means well fitted activation curve with a large enough effect in the signal ratio in the repeat runs, not every such curve was filed as active; the % refers to the signal ratio). In short, it runs like this:
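Read-out is beta-lactamase FRET fluorescence after 2 h at room temperature with LiveBLAzer B/G substrate. p53 response element-bla cells were treated 16 h at 37 C with compounds in DMSO, added 5 h after seeding.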

Experiment [19] concerns the target Muscarinic acetylcholine receptor M1 (Homo sapiens) (UniProt P11229). The experiment can be described thus: Cholinergic receptor muscarinic 1 (CHRM1) small molecule antagonists, cell-based qHTS assay (AID 1963588). Further: nearly all actives have a fitted effect of over 40% in size. In short, it runs like this:
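Compounds were tested at 15 concentrations in three independent runs. Dye-loaded CHRM1-CHO cells were exposed 5 min at room temperature before stimulation by acetylcholine added at 50nM. Intracellular calcium was read kinetically on FDSS for 3 min.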

A short description of experiment [20]: cAMP Responsive Elements (CRE) small molecule antagonists, cell-based qHTS assay (AID 1963591; active means well fitted inhibition curve with a large enough effect in the signal ratio in the repeat runs, not every such curve was filed as active; the % refers to the signal ratio). In short, it runs like this: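 Antagonist mode: compounds are added alongside the adenylyl cyclase activator NKH477 (0.25 uM final) to CRE-bla HEK293T cells for 3 h. LiveBLAzer FRET substrate, 2 h at room temperature, reports bla expression.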

Values joined by “and” are separate entries in the source; they are usually repeats but may differ in a detail not shown here. Equal values may be shown once. Inconclusive results are not listed. Some structures have more than one record in an assay (separate samples or runs), and their calls can disagree. Active and inactive are the calls of the source. Unless noted, the call rests on the fitted dose curve.
On the % scale 0 is the no-effect control and ±100 the full control effect.

Sequence of D(2) dopamine receptor (Homo sapiens) (P14416 whole entry, looked up): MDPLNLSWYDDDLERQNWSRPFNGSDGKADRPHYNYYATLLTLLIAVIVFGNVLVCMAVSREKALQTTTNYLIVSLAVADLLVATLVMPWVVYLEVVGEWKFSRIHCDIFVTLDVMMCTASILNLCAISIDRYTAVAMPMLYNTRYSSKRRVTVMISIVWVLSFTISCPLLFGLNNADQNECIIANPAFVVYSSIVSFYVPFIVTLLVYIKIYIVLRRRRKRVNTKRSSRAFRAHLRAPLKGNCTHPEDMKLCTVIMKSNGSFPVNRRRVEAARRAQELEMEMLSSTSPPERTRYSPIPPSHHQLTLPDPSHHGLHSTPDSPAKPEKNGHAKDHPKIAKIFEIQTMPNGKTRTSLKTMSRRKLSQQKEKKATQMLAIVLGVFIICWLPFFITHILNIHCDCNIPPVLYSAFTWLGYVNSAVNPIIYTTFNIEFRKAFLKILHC
Sequence of 5-hydroxytryptamine receptor 2A (Homo sapiens) (P28223 whole entry, looked up): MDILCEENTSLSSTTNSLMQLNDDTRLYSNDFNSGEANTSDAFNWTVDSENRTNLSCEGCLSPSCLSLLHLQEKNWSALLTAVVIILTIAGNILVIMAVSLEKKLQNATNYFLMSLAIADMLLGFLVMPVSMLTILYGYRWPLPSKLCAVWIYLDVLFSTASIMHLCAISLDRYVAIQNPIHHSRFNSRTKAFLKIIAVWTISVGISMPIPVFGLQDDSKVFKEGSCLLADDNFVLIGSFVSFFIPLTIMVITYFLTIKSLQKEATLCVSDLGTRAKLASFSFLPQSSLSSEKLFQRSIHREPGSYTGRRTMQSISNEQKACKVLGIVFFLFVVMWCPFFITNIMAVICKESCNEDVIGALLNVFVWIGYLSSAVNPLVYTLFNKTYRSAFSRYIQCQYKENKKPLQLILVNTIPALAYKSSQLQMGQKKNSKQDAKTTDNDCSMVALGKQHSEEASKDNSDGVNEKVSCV
Sequence of Gonadotropin-releasing hormone receptor (Homo sapiens) (P30968 whole entry, looked up): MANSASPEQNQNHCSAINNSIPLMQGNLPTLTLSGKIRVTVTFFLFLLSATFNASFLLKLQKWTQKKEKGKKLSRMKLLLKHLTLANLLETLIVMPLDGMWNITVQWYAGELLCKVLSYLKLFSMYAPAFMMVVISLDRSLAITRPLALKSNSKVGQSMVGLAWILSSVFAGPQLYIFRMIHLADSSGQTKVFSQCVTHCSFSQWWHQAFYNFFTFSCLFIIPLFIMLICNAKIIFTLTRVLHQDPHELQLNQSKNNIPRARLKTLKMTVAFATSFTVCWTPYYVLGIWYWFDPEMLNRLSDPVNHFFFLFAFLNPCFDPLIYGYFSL

As to `CC[C@H](c1ccc(O)cc1)[C@@H](CC)c1ccc(O)cc1`, the Potency was 54.5 µM (active) in experiment [1]; 33.4 µM (active) and 14.5 µM (active) in experiment [9]. Moreover, the Potency entry in experiment [2], in experiment [3], in [4], in experiment [5], in experiment [6] and in experiment [7] was “inactive” each time. Besides, the Potency result in [8], in experiment [10], in experiment [11], in experiment [12], in [13] and in [14] was “inactive” throughout. For the same compound, the Potency entry in experiment [15] and in experiment [16] was “inactive” in each case.
As for `O=c1[nH]c(=O)c2cn[nH]c2[nH]1`, the Potency result in experiment [1], in [2], in [3], in experiment [4], in experiment [5] and in [17] was “inactive” in each case. For the same compound, the Potency result in experiment [7], in experiment [8], in experiment [18], in experiment [9], in [10] and in [19] was “inactive” throughout. Besides, the Potency entry in experiment [11], in experiment [12], in experiment [20], in experiment [13], in [14] and in experiment [15] was “inactive” each time. In experiment [16], the Potency entry is “inactive”.
Take `O=S(=O)(O)c1ccc(N=Nc2c(O)ccc3cc(S(=O)(=O)O)ccc23)cc1`: the Potency in experiment [1] is 30.8 µM (active). Also, the Potency result in [2], in [3], in experiment [4], in experiment [5], in experiment [17] and in experiment [7] was “inactive” each time. The Potency result in experiment [8], in experiment [9], in [10], in experiment [19], in experiment [11] and in experiment [12] was “inactive” throughout. Further, the Potency result in experiment [20] is “inactive”.
`N[C@H](Cc1c[nH]c2ccccc12)C(=O)O`: the Potency entry in experiment [1], in [2], in experiment [3], in experiment [4], in experiment [5] and in [17] was “inactive” in each case. The Potency entry in experiment [7], in experiment [8], in [9], in [19], in [11] and in experiment [12] was “inactive” in each case. Besides, the Potency entry in [20], in experiment [13], in experiment [14], in [15] and in experiment [16] was “inactive” in each case. For the same compound, the Potency entry in experiment [10] is “inactive and 19 µM (active)”.
Take `CN(C)c1ccc(/C=C/c2ccc([N+](=O)[O-])cc2)cc1`: the activity change, negative = cytotoxicity in [1] is 0.836% [at 8.39 µM] (inactive); in experiment [17], 0.0681% [at 5.99 µM] (inactive); in [7], -5.21% [at 5.99 µM] (inactive); in experiment [8], -1.3% [at 5.99 µM] (inactive). In addition, the activity, positive = activation in [2] was 12.5% [at 8.39 µM] (inactive). Further, in [3], the activity change is 5.74% [at 5.22 µM, stronger effect = higher value] (inactive). The activation in experiment [4] is 7.36% [at 6.97 µM] (inactive); in experiment [5], 0.221% [at 5.23 µM] (inactive); in [18], -2.24% [at 5.99 µM] (inactive); in experiment [10], 13.3% [at 7.02 µM] (inactive); in experiment [11], 0.732% [at 6.97 µM] (inactive); in experiment [12], -3.18% [at 8.39 µM] (inactive). The activation in experiment [15] is -5.78% [at 8.39 µM] (inactive). Further, the activity, negative = inhibition was -0.541% [at 5.62 µM] (inactive) in experiment [9] and -8.69% [at 5.58 µM] (inactive) in experiment [19]. In addition, the activity change, negative = inhibition was 1.12% [at 8.39 µM] (inactive) in [20], 1.64% [at 8.39 µM] (inactive) in [13] and -2.29% [at 8.38 µM] (inactive) in [16].
For the compound `Nc1ccc(Cl)c(N)c1`, the Potency result in experiment [1], in experiment [2], in [3], in [4], in experiment [5] and in experiment [17] was “inactive” in each case. Further, the Potency result in [7], in experiment [8], in experiment [9], in experiment [10], in [19] and in [11] was “inactive” each time. For the same compound, the Potency result in experiment [12], in experiment [20], in experiment [13], in experiment [14], in experiment [15] and in [16] was “inactive” in each case.
Consider `Cn1sccc1=O`, for which the Potency in [1] was 43.3 µM (active) and 13.7 µM (active); in experiment [2], 13.7 µM (active) and 6.86 µM (active); in experiment [17], 28.9 µM (active) and inactive; in experiment [7] it was 18.2 µM (active). Also, the Potency entry in [3], in experiment [4], in experiment [5], in experiment [8], in experiment [9] and in [10] was “inactive” each time. The Potency entry in experiment [19], in [11], in experiment [12], in [20], in experiment [13] and in experiment [14] was “inactive” throughout. Moreover, the Potency result in experiment [15] and in [16] was “inactive” in each case.
